# High-throughput results: PubChem BioAssay, National Center for Advancing Translational Sciences (NCATS)
# Cruzain inh noDet – cruzain (T. cruzi) inhibition without detergent | P25779 | purified cruzain, Z-FR-AMC fluorescence, no detergent | Potency, µM, for the others: max response, negative = inhibition, usual class: inhibitors | 2.3% of 200,000 active;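 also: plate controls were enzyme without inhibitor for no effect and buffer without enzyme for full effect; nearly all actives have a fitted effect of over 40% in size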
# Target sequence (P25779 123-467 limits assumed): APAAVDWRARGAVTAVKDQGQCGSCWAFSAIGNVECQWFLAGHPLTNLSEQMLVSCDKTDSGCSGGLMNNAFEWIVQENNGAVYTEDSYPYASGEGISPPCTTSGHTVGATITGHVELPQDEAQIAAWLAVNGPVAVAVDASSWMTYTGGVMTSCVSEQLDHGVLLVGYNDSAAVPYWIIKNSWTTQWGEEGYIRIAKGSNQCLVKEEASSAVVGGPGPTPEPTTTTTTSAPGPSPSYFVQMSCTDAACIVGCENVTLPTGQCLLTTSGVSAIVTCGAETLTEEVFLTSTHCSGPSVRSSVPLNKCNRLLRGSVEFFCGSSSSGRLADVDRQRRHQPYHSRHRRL
#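 Purified cruzain at 1.5 nM, pre-incubated 15 min with compound at room temperature in 100 mM sodium acetate pH 5.5, 5 mM DTT, 0.00005% Triton X-100. Reaction started with 2 uM Z-FR-AMC; AMC fluorescence increase over 60 s gives rate.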
# NS1 inh – blocks influenza NS1 protein function. Potency, µM (series often up to 46.1 µM), without a hit: at the top dose activity, positive = more growth. 0.4% of 270,000 active. AID 2326; calls by dose curve; also: actives are rising curves; nearly all actives have a fitted effect of over 50% in size
#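 OD600 was taken as the measure of yeast growth restored by compound in an NS1-expressing S. cerevisiae strain. Cells had been washed out of glucose medium and diluted 1:100 into galactose -URA medium, pH 6.0.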
# Cruzain inh Det – blocks cruzain activity in presence of Triton detergent; P25779; purified cruzain, Z-FR-AMC fluorescence, 0.01% Triton; Potency, µM, for the others: max response, negative = inhibition, usual class: inhibitors; 0.43% of 200,000 active; AID 1478;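 also: plate controls were neutral wells for no effect and buffer without enzyme for full effect; nearly all actives have a fitted effect of over 40% in size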
#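 In this qHTS format, compounds are incubated with 1.5 nM cruzain for 15 min at room temperature before 2 uM Z-FR-AMC is added. Release of AMC is followed at 360/450 nm, and progress is taken as the 60 s fluorescence difference.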
# An asterisk follows results filed as active; u = inconclusive; x = not tested or not shown. This is one part of a sample in which hits are shown more often than they occur. Unless noted, calls follow the shape of the dose curve; as a rule, active = well fitted curve in the direction sought with a large enough effect; inconclusive = small, poorly fitted or top-dose-only effect, or another doubt; inactive = no such curve, though single readings can be large; an effect the other way counts as inactive or inconclusive. Potency is read from the fitted curve at half-maximal effect.
SMILES,Cruzain inh noDet,NS1 inh,Cruzain inh Det
CS(=O)(=O)N(CC(=O)O)Cc1ccccc1,2%,3%,2%
Oc1ccc([C@@H]2CNCCc3c2cc(O)c(O)c3Cl)cc1,0%,x,0%
O=C(CSc1nc2c([nH]c3ccccc32)c(=O)n1-c1ccccc1)Nc1ccc2c(c1)OCCO2,25µM*,x,-5%
O=C(Nc1ncc(S(=O)(=O)c2ccc([N+](=O)[O-])cc2)s1)c1ccc2ccccc2c1,20µM*,27%,0%
O=C(CN1C(=O)C2CCCCC2C1=O)OCn1nnc2ccccc2c1=O (configuration not stated),x,-6%,x
O=[N+]([O-])c1cc(Cl)c(Cl)c(Cl)c1,0%,x,8%
Cc1cc(C)cc(-n2c(O)c(C=Nc3ccc(N4CCOCC4)cc3)c(=O)[nH]c2=S)c1,u,21%,-4%
Cc1ccc2nc(-c3ccc(SCC(=O)Nc4ccc5c(c4)OCCO5)nc3)[nH]c2c1,-8%,20%,-6%
O=C1CC(SCc2nc3ccccc3[nH]2)C(=O)N1c1cccc(Cl)c1 (configuration not stated),16µM*,-156%,-12%
COc1ccc(OCC(=O)Nc2nc3ccccc3[nH]2)cc1,-9%,-52%,2%
Cc1ccc(C(=O)c2cnc3ccccc3c2-c2ccccc2)cc1,5%,-45%,-1%
c1ccc(-n2cnnc2SCc2nc3ccccc3s2)cc1,10µM*,-9%,-5%
CC(C)CN(c1ccccc1)S(=O)(=O)c1nnc(NC(=O)C2CCCCC2)s1,-19%,x,-1%
O=C(Nc1ncc(Cc2cccc(Cl)c2Cl)s1)c1ccc([N+](=O)[O-])cc1,-22%,u,4%
COc1ccc(-c2cc(=O)oc3cc(O)ccc23)cc1,x,3%,x
NCCCCC(NC(CCc1ccccc1)C(=O)O)C(=O)N1CCCC1C(=O)O (configuration not stated),7%,x,1%
COc1ccc(S(=O)(=O)c2cn(CC(=O)Nc3cc(C)ccc3C)c3ccccc3c2=O)cc1,-5%,x,0%
CCC(C)(C)C(=O)Nc1ncc(S(=O)(=O)c2ccc([N+](=O)[O-])cc2)s1,-10%,7%,-12%
C/C=C(\C)[C@H](O)C[Si](C)(C)c1ccccc1,-9%,x,0%
Cc1cccc(S(=O)(=O)N2CN(Cc3ccco3)c3nc4ccccc4nc32)c1,25µM*,-4%,-8%
Cc1ccc(-c2nnc(Nc3cccc(Cl)c3)c3ccccc23)cc1S(=O)(=O)N1CCCCC1,7.9µM*,x,-2%
CCOC(=O)c1cn(CC(=O)Nc2ccccc2C(=O)OCC)nn1,-8%,-10%,1%
COCCn1c(=O)c(-c2cn(C)c3ccccc23)nc2cnc(N3CCNCC3)nc21,-7%,x,-3%
CC(C)(C)C(=O)OCc1cc(=O)n2nc(C3CCCCC3)sc2n1,0%,x,-4%
Nc1ncc(S(=O)(=O)N2CCN(c3ccccc3)CC2)cn1,6%,x,6%
SMILES,Cruzain inh noDet,NS1 inh,Cruzain inh Det
C(=NC1CCCCC1)=NC1CCCCC1,-4%,x,3%
O=S(=O)(Nc1nc2ccccc2nc1Nc1ccc2c(c1)OCCO2)c1cccs1,25µM*,-40%,-5%
COc1ccccc1/C=C(/CC(=O)NCc1ccccc1)c1nc2ccccc2s1,u,8%,-4%
Cc1ccc(C(=O)NCc2ccc3c(c2)OCO3)cc1S(=O)(=O)N1CCOCC1,9%,-9%,-3%
COc1ccc(-n2c(SCC(=O)NC3CCCCC3)nc3c([nH]c4ccccc43)c2=O)cc1,-3%,x,-1%
COc1ccc(Cl)cc1NC(=O)c1cc(-c2ccccc2O)n[nH]1,10µM*,u,-2%
Cc1ccc(Cl)cc1N,-3%,x,5%
Cc1nc(NC(=O)/C=C/c2ccccc2)sc1C(=O)Nc1ccc(Cl)cc1,1%,5%,6%
Cc1ccc(S(=O)(=O)N/N=C2/CC(c3ccccc3)Oc3ccccc32)cc1 (configuration not stated),25µM*,u,-3%
COc1cc(OC)c(NC(=O)C(Cc2ccccc2)NS(=O)(=O)c2cccc3nsnc23)cc1Cl (configuration not stated),-21%,x,-4%
O=C(Nc1ccccc1O)c1cc(S(=O)(=O)N2CCCC2)ccc1Cl,-6%,x,-2%
COc1cccc(Nc2ncc3nc(-c4ccccc4)c(=O)n(Cc4cccs4)c3n2)c1,5µM*,x,1%
CC(=O)c1ccc(N2CCN(S(=O)(=O)c3cc(-c4onc(C)c4C)ccc3C)CC2)cc1,-8%,x,0%
O=c1oc2ccc(Cl)cc2cc1-c1nnc(Nc2cccc(C(F)(F)F)c2)s1,5µM*,-8%,-1%
N/C(=N\N=C\c1ccnc2ccccc12)SC1CC(=O)N(c2ccc(Br)cc2)C1=O (configuration not stated),10µM*,17%,-20%
CCC(CC)C(=O)N1CC(=O)Nc2ccc(C)cc2C1c1ccccc1 (configuration not stated),x,3%,x
CCn1c2ccccc2c2cc(NC(=O)c3ccc(C)c([N+](=O)[O-])c3)ccc21,25µM*,u,-3%
Cc1cc(NC(=O)c2ccc3c(c2)C(=O)N(C2CCCCC2)C3=O)no1,6.3µM*,0%,6%
Cc1ccc(-c2cc(C(=O)Nc3cnn(C45CC6CC(CC(C6)C4)C5)c3)no2)cc1,13µM*,4%,5%
Cc1ccc(NC(=O)C(Nc2ccccc2)c2ccccc2)cc1 (configuration not stated),16%,-37%,-7%
Nc1ccc(N=Nc2ccc(-c3ccc(O)cc3)cc2)c2ccc(S(=O)(=O)O)cc12,10%,8%,-14%
NC(N)=N/N=C(/c1ccccc1)c1ccc(O)cc1O,-5%,-3%,-3%
O=C(NCCCN1CCN(c2ccc(F)cc2)CC1)c1cc2c(Cl)nc3ccccc3c2s1,4%,x,2%
Cc1cc(=O)oc2cc(OCC(=O)NCCN3CCOCC3)ccc12,x,9%,x
COc1ccc(N2CCN(c3oc(COc4ccc(Cl)cc4Cl)nc3C#N)CC2)cc1,u,u,3%
COc1ccc(-n2ncc(C(=O)NCCCN3CCCCC3)c2C2CCN(C(=O)OC(C)(C)C)CC2)cc1,-6%,x,-1%
Cc1onc(-c2ccccc2Cl)c1C(=O)OCC(=O)c1ccc2c(c1)OCCO2,25µM*,u,-3%
N#Cc1c(NC(=O)CSc2nc(-c3ccccc3)cc(C(F)(F)F)n2)sc2c1CCC2,u,-1%,-9%
